This is an account of results in PubChem BioAssay AID1850 (Southern Research Specialized Biocontainment Screening …, 2009).

“And” between values parts separate entries of the source, which are not always exact repeats. Identical values can stand only once. Screen size: about 310,000 compounds; about 1,000 (0.32%) were called active. The rule behind the calls is not given here. The list is a sample of the results. Measured potencies and affinities stand elsewhere.

The experiment in a line: PhoP regulon inhibitors, Salmonella typhi PhoP promoter GFP reporter, confirmatory (AID 1850).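 Note: 0% = induced wells with vehicle and 100% = uninduced wells.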 The note with it: fluorescence, 4 h, at 50 µM, hits give high values.
Take `CCOC(=O)c1c(NC(=O)Cn2nc(C(=O)O)c3ccccc3c2=O)sc2c1CCC(C)C2` (centres undefined): the inhibition is 17.9% (inactive).

In the case of `COc1cccc(C2(O)CC(C(F)(F)F)=NN2C(=O)c2ccccn2)c1` (centres undefined), the inhibition is 7.91% (inactive). Regarding `C[n+]1c2n(c3ccccc31)N=C(c1ccccc1)CS2`, the inhibition was 0.32% (inactive) and 11.8% (inactive). Next, `C[n+]1c2n(c3ccccc31)N=C(c1ccc(Cl)cc1)CS2`: 12.3% (inactive); `O=C(CSC1=NS(=O)(=O)c2ccccc2N1)NCc1ccc(F)cc1`: -4.98% (inactive); `O=C(CNC(=O)c1cccc(F)c1)N/N=C/c1cccc([N+](=O)[O-])c1`: -5.75% (inactive). For `O=C(CNC(=O)c1ccccc1)N/N=C/c1cccs1` the value was -1.08% (inactive); for `O=C(Cc1ccccc1)N/N=C/c1ccc([N+](=O)[O-])s1`, -7.77% (inactive); for `O=C(Cc1ccccc1)NCC(=O)N/N=C/c1ccc([N+](=O)[O-])s1`, 11.8% (inactive). For the compound `O=C(Cc1cccs1)N/N=C/c1ccccc1`, the inhibition was 10.9% (inactive). Next, `O=C(CNC(=O)c1ccccc1Cl)N/N=C/c1ccc([N+](=O)[O-])s1`: -11.8% (inactive).

Consider `Cn1cccc1Cc1nnc(SCC(=O)Nc2ccc3c(c2)OCO3)n1-c1ccc(F)cc1`, for which the inhibition is -1.53% (inactive). Next, `NC(=O)CN1C(=O)NC2(CCOc3ccccc32)C1=O` (centres undefined): 1.52% (inactive). For `CC(=O)Nc1ccc(NC(=O)c2cccc(-c3cc4ccccc4oc3=O)c2)cc1` the value was 12.9% (inactive); for `CCn1cc(C(=O)NCCCOC(C)C)c2cc(OC)c(OC)cc2c1=O`, 2.36% (inactive); for `CN(C)c1ccc(P(=O)(COc2ccc([N+](=O)[O-])cc2)c2ccc(N(C)C)cc2)cc1`, 2.27% (inactive).

In the case of `O=C(CSc1ccc(-c2cccnc2)nn1)N1CCCCCC1`, the inhibition was 1.55% (inactive). Next, `O=C(CCCn1cc([N+](=O)[O-])cn1)NCc1ccccc1`: 8.46% (inactive). Consider `Cc1c(C(=S)NC(=O)C2CC2)c(=O)n(-c2ccccc2)n1C`, for which the inhibition was -1.42% (inactive). Turning to `CCc1ccc2c(CN(CC)Cc3nc4ccccc4c(=O)[nH]3)cc(=O)oc2c1`, the inhibition is 1.52% (inactive). For `Nc1nc2ccccc2n1CCOc1ccc(F)cc1` the value was -3.28% (inactive); for `CCn1c(N)nc2ccccc21`, 4.17% (inactive). For `Cc1ccc(Cn2c(N)nc3ccccc32)cc1` the value was 9.42% (inactive). Next, `Nc1nc2ccccc2n1CCOc1ccc(Cl)cc1`: 14.7% (inactive); `Cc1ccc(NS(=O)(=O)c2ccc(C(=O)N3CC(C)CC(C)C3)cc2)cc1` (centres undefined): -0.14% (inactive). Regarding `Cc1cc(=O)oc2cc(OCc3ccc(S(=O)(=O)N4CCOCC4)cc3)ccc12`, the inhibition was -0.96% (inactive). For `COc1ccc(/C=C2\SC(=S)N(C(C)C(=O)NC3C=CS(=O)(=O)C3)C2=O)cc1` (centres undefined) the value was 0.74% (inactive).

`CC(C)c1ccc(/C=C2\SC(=O)N(CC(=O)NC3CCS(=O)(=O)C3)C2=O)cc1` (centres undefined): the inhibition was -0.28% (inactive).

Regarding `CC(C(=O)NC1C=CS(=O)(=O)C1)N1C(=O)/C(=C\c2ccccc2)SC1=S` (centres undefined), the inhibition is -9.78% (inactive).

Take `O=C(CN1C(=O)/C(=C/c2cccc(Cl)c2)SC1=S)NC1C=CS(=O)(=O)C1` (centres undefined): the inhibition was -2.52% (inactive). For `CC(C(=O)N(C)C1CCS(=O)(=O)C1)N1C(=O)/C(=C/c2ccc(F)cc2)SC1=S` (centres undefined) the value was -40% (inactive).

As to `COc1cccc(/C=C2\SC(=S)N(C(C)C(=O)NC3C=CS(=O)(=O)C3)C2=O)c1` (centres undefined), the inhibition was -39% (inactive). For `COc1cc2c(cc1OC)C(C)N(C(=O)c1c(C)noc1C)CC2` (centres undefined) the value was -18.4% (inactive); for `CC(=O)CCC(=O)OCC(=O)Nc1ccc(SC(F)F)cc1`, -3.54% (inactive); for `O=C1CCC(=O)N1c1ccc(NC2CCN(Cc3ccccc3)CC2)c([N+](=O)[O-])c1`, -3.82% (inactive).

Take `CC1(C)C2CC[C@]3(C)C(CC=C4[C@@H]5C[C@@](C)(CO)[C@@H](O)C[C@]5(C(=O)O)CC[C@]43C)[C@@]2(C)CC[C@@H]1O` (some centres undefined): the inhibition was -13.5% (inactive). For `CC(C)(C)NCc1cccn1-c1sc2c(c1C#N)CCCC2` the value was -5.99% (inactive); for `C=CC[n+]1c(/C=C2\C=Cc3cc(C)ccc3N2CC)ccc2ccccc21`, -11.1% (inactive); for `CCN1/C(=C/c2ccc3ccccc3[n+]2CCCS(=O)(=O)[O-])C=Cc2cc(C)ccc21`, 14.2% (inactive). In the case of `CCOC(=O)C(=CNc1ccc(C(O)(C(=O)OCC)C(F)(F)F)cc1C)C(=O)OCC` (centres undefined), the inhibition is -10.1% (inactive). In the case of `CCOC(=O)c1[nH]c2ccc(OC)cc2c1NC(=O)CN1CCSCC1`, the inhibition was 6.71% (inactive).

In the case of `Cc1cccc(N2CCN(C(=O)c3csc4ccccc34)CC2C)c1` (centres undefined), the inhibition was -6.46% (inactive). For `Cc1nonc1C(=O)N/N=C/c1ccc(O)c(O)c1`, the inhibition was -18.7% (inactive).

For the compound `Cc1cc(C(=O)N/N=C/c2ccc([N+](=O)[O-])o2)c(C)o1`, the inhibition was -1.11% (inactive). For `Nc1nonc1C(=O)N/N=C/c1ccc([N+](=O)[O-])o1` the value was -4.72% (inactive); for `CCCOc1ccc(CCC(=O)N/N=C/c2ccc([N+](=O)[O-])o2)cc1`, 3.44% (inactive); for `Cc1ccc(NC(=O)CCC(=O)N/N=C/c2ccc([N+](=O)[O-])o2)cc1C`, -0.54% (inactive). For `O=C(CSc1ccc(Cl)cc1)N/N=C/c1ccc([N+](=O)[O-])o1` the value was -1.14% (inactive); for `CCCCCC(=O)N/N=C/c1ccc([N+](=O)[O-])o1`, 17.1% (inactive). In the case of `Cc1nonc1C(=O)N/N=C/c1cccc(O)c1`, the inhibition is -9.29% (inactive).

For `COc1ccccc1C(=O)N1CCc2ccccc21`, the inhibition is -2.54% (inactive). Consider `COCCN(C(=S)Nc1cc(C)cc(C)c1)C(C)c1cccnc1` (centres undefined), for which the inhibition is -6.47% (inactive). For the compound `O=C1c2ccccc2C(=O)N1OCc1ccccc1`, the inhibition was -23.3% (inactive). `COc1ccc(N(C)C(=O)CCC(=O)Nc2ccc3nc(N4CCOCC4)cc(C)c3c2)c(OC)c1`: the inhibition was -10.9% (inactive).

As for `CC(C)c1ccccc1OCC(=O)Nc1ccc2[nH]ncc2c1`, the inhibition was -2.28% (inactive). For `O=C1CC(c2ccccc2Cl)CC(O)=C1C=Nc1ccccc1` (centres undefined) the value was -11% (inactive); for `O=C(CNc1cccc([N+](=O)[O-])c1)N/N=C/c1ccc([N+](=O)[O-])o1`, 17.3% (inactive). For `O=C(COc1ccccc1)N/N=C/c1ccc([N+](=O)[O-])o1` the value was 3.11% (inactive); for `Cc1nc2ccccn2c1C(=O)N/N=C/c1ccc([N+](=O)[O-])cc1`, 2.94% (inactive). For `O=C(CCN1CCN(c2ccccc2)CC1)N/N=C/c1ccccc1O` the value was -12.1% (inactive). As for `CC(=O)Nc1ccc(/C=N/NC(=O)CCN2CCN(c3ccccc3)CC2)cc1`, the inhibition was 3.88% (inactive). Next, `Cc1nc2ccccn2c1C(=O)N/N=C/c1ccccc1[N+](=O)[O-]`: 5.76% (inactive); `O=C(Cc1ccccc1)N/N=C/c1ccc(-c2ccc([N+](=O)[O-])cc2)o1`: -11.9% (inactive); `Cc1cc(C)cc(OCC(=O)N/N=C/c2ccc([N+](=O)[O-])o2)c1`: -6.8% (inactive).

The inhibition is the change of the read-out against control, counted positive when it falls.
